This excerpt belongs to a sample that is enriched for hits.
STK33 inh: STK33 kinase inhibitors, primary screen, biochemical, luminescence, ADP-Glo, MBP substrate; Serine/threonine-protein kinase 33 (Homo sapiens), Q9BYT3; inhibition, % at 12.5 µM; 27,000 compounds, 0.44% hits; in the data active = inhibition above about 20%
Target sequence (Q9BYT3 whole entry, looked up): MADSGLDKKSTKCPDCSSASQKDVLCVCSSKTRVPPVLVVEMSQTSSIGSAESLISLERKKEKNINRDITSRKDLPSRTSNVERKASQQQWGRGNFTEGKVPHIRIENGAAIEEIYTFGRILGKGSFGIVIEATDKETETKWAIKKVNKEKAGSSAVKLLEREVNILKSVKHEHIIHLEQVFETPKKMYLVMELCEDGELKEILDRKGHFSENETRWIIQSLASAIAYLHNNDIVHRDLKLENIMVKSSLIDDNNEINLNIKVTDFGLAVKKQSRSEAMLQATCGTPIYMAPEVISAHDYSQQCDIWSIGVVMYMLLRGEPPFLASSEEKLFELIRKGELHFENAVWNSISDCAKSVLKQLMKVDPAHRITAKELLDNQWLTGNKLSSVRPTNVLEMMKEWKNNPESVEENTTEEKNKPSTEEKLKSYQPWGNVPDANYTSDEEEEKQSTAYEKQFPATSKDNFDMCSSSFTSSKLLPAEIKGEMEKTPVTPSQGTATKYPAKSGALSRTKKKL
NOMO-1 viab: NOMO-1 AML cell viability reduction, primary screen, STK33 inhibitor project, CellTiter-Glo luminescence; NOMO-1 AML viability, 72 h; inhibition, % (test concentration not listed); 37,000 compounds, 7.5% hits; AID 2330, 2010; in the data active = inhibition above about 80%
p53 PUMA act: mutant p53 pathway re-activators, primary screen, cell-based, SW480, luciferase, single point, HTS. AID 624151, 2012. 28,000 compounds, 1.5% hits. activation, % at 9.98 µM. SW480 PUMA-promoter luciferase, p53 mutant reactivation; in the data active = activation above about 52%
ID4 binder: binders of human ID4 protein, primary screen, biochemical, small molecule microarray, single point; DNA-binding protein inhibitor ID-4 (Homo sapiens), P47928; Flag-ID4 binding, fluorescence F/B; calls only; 31,000 compounds, 1.2% hits; AID 624137, 2012; call rule not given here;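 also: a binder raises fluorescence above local background on the spot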
A number is an active result.

`C[C@@H]1CN([C@@H](C)CO)C(=O)c2cc(NC(=O)Cc3cn(C)c4ccccc34)ccc2O[C@@H]1CN(C)Cc1ccc(C(F)(F)F)cc1` gave NOMO-1 viab 106.
Screening C[C@H](CO)N1C[C@H](C)[C@H](CN(C)Cc2ccc(-c3ccccc3)cc2)Oc2ccc(NS(=O)(=O)c3ccc(F)cc3)cc2CC1=O returned STK33 inh inactive and NOMO-1 viab 95.
For O=C(CSc1nnc(-c2ccncc2)o1)Nc1ccccc1 the results were STK33 inh inactive, NOMO-1 viab inactive, p53 PUMA act inactive and ID4 binder inactive.
For COc1cccc(NC(=O)N(C)C[C@@H]2OCc3cnnn3CCCC(=O)N([C@@H](C)CO)C[C@@H]2C)c1 the results were STK33 inh inactive.
Screening C[C@@H]1CCCCO[C@H](CN(C)C(=O)CCCN(C)C)[C@@H](C)CN([C@H](C)CO)C(=O)c2cc(NS(=O)(=O)c3cn(C)cn3)ccc2O1 returned STK33 inh inactive and NOMO-1 viab inactive.
For C[C@@H]1CN([C@H](C)CO)C(=O)c2cc(NS(=O)(=O)c3ccccc3)ccc2O[C@@H]1CN(C)Cc1ccc(C(=O)Nc2ccccc2N)cc1 the results were NOMO-1 viab 108.5.
Screening C[C@@H]1CN([C@@H](C)CO)C(=O)c2cccc(NC(=O)NC3CCCCC3)c2O[C@@H]1CN(C)Cc1ccc(Oc2ccccc2)cc1 returned NOMO-1 viab 85.
NCCCCCNC(=O)[C@@H]1C[C@@H]2C(=O)N3CCC[C@H]3C(=O)N2[C@@H]1c1ccc(O)cc1 was read as STK33 inh inactive.
C[C@@H]1CCCCO[C@@H](CN(C)Cc2ccc(C(F)(F)F)cc2)[C@@H](C)CN([C@H](C)CO)C(=O)c2cc(NS(=O)(=O)c3ccc(F)cc3)ccc2O1 was read as STK33 inh inactive and NOMO-1 viab 110.
`C[C@H]1CN([C@@H](C)CO)C(=O)Cc2cc(NC(=O)Nc3ccc(F)cc3)ccc2O[C@@H]1CN(C)Cc1ccc(C(F)(F)F)cc1` gave STK33 inh inactive, NOMO-1 viab 117 and p53 PUMA act inactive.
`C/C=C(/C)C(=O)O[C@H]1C=C(C)C[C@H](OC(=O)c2ccc(O)cc2)C2[C@](O)(C(C)C)CC[C@@]21C` (stereo partly specified) gave STK33 inh inactive, NOMO-1 viab 122 and ID4 binder inactive.
Screening Oc1c(C(Nc2ccccn2)c2cccc(F)c2)cc(Cl)c2cccnc12 (stereo unspecified) returned STK33 inh inactive, NOMO-1 viab 113, p53 PUMA act inactive and ID4 binder inactive.
C[C@@H]1CN([C@@H](C)CO)C(=O)c2cc(NC(=O)C3CCCCC3)ccc2O[C@@H]1CN(C)C was read as ID4 binder inactive.
C[C@H]1CN([C@@H](C)CO)C(=O)c2cccc(NC(=O)Nc3ccc4c(c3)OCO4)c2O[C@H]1CN(C)S(=O)(=O)c1ccc(Cl)cc1 was read as NOMO-1 viab 92.
CC(=O)Nc1ccc(Br)cc1-c1nc2ccccc2[nH]c1=O was read as STK33 inh inactive, NOMO-1 viab inactive, p53 PUMA act inactive and ID4 binder inactive.
For O=C(/C=C/c1ccccc1)CC(O)(c1ccccc1)C(F)(F)F (stereo unspecified) the results were STK33 inh inactive and NOMO-1 viab 121.9.
Screening C[C@H](CO)N1C[C@H](C)[C@@H](CN(C)S(=O)(=O)c2ccc(Cl)cc2)Oc2ccc(NC(=O)NC3CCCCC3)cc2C1=O returned NOMO-1 viab inactive, p53 PUMA act inactive and ID4 binder active.
`O=C(NCc1nc2ccccc2[nH]1)C1=C[C@@H](C2CC2)C[C@@H](OCc2ccc(CO)cc2)O1` gave ID4 binder inactive.
COc1ccc(OC)c(S(=O)(=O)Nc2ccc(NC(C)=O)cc2)c1 was read as STK33 inh inactive, NOMO-1 viab inactive, p53 PUMA act inactive and ID4 binder inactive.
CN1CCc2cc(Cl)c(O)cc2[C@@H](c2ccccc2)C1 was read as STK33 inh inactive, NOMO-1 viab inactive and ID4 binder inactive.
Screening COc1ccc(CN(C)C[C@H]2Oc3ccc(NC(=O)Nc4ccc(C(F)(F)F)cc4)cc3CC(=O)N([C@@H](C)CO)C[C@@H]2C)cc1 returned STK33 inh inactive, NOMO-1 viab inactive, p53 PUMA act inactive and ID4 binder inactive.
Screening C[C@@H]1CN([C@@H](C)CO)C(=O)Cc2cc(NC(=O)Nc3cccc4ccccc34)ccc2O[C@@H]1CN(C)Cc1ccc(Oc2ccccc2)cc1 returned NOMO-1 viab inactive.
For CC(=O)O[C@@H]1CC2C(C)(C)CCC[C@]2(C)C2CC[C@]3(C)C(=CC(=O)O[C@H]3c3ccoc3)[C@@]21C (stereo partly specified) the results were STK33 inh inactive and NOMO-1 viab 99.
For COC(=O)c1c(NC(=O)c2ccc(N(C)S(=O)(=O)c3ccc(C)cc3)cc2)sc2c1CCCC2 the results were STK33 inh inactive, NOMO-1 viab inactive, p53 PUMA act inactive and ID4 binder inactive.
`C[C@@H]1CN([C@@H](C)CO)C(=O)c2cc(NC(=O)NC3CCCCC3)ccc2O[C@@H]1CN(C)S(=O)(=O)c1ccc(Cl)cc1` gave NOMO-1 viab inactive, p53 PUMA act inactive and ID4 binder inactive.
c1ccc(-c2nc(C34CC5CC(CC(C5)C3)C4)co2)cc1 was read as NOMO-1 viab 99.
`C[C@@H]1CN([C@@H](C)CO)C(=O)c2cc(NS(C)(=O)=O)ccc2O[C@@H](C)CCCCO[C@H]1CN(C)C(=O)Nc1ccc(C(F)(F)F)cc1` gave p53 PUMA act inactive and ID4 binder inactive.
For O=C(N[C@@H]1CC[C@H](CC(=O)N2CCc3ccccc3C2)O[C@H]1CO)C1CC1 the results were ID4 binder inactive.
Screening C[C@H]1CN([C@@H](C)CO)C(=O)Cc2cc(NC(=O)Nc3ccc(C(F)(F)F)cc3)ccc2O[C@@H]1CN(C)Cc1ccc(Cl)c(Cl)c1 returned STK33 inh inactive and NOMO-1 viab inactive.
For COc1ccc(C(=O)CSc2n[nH]c(-c3ccccc3)n2)cc1OC the results were STK33 inh inactive, NOMO-1 viab inactive, p53 PUMA act inactive and ID4 binder inactive.
Screening C[C@@H]1CN([C@@H](C)CO)C(=O)c2cccc(NS(=O)(=O)c3ccccc3)c2O[C@@H]1CN(C)Cc1ccc(-c2ccccc2)cc1 returned NOMO-1 viab 98.
For C[C@H](CO)N1C[C@H](C)[C@H](CN(C)Cc2ccc(Cl)c(Cl)c2)Oc2c(NC(=O)Nc3cccc4ccccc34)cccc2C1=O the results were NOMO-1 viab 107.

Assay outcomes: PubChem, Broad Institute
